What all share (experiment): protein-binding microarray (PBM); PBM: ~300 nM protein, 6 mM HEPES pH 7.8, 80 mM KCl, 0.5 mM EDTA, 0.5 mM EGTA, 6% glycerol, 35 ng/ul poly-dIdC, 1% milk, 1 h, room temperature; Ap Aiptasia and Nv Nematostella (sea anemones) / Co Capsaspora / Aq Amphimedon (sponge) / Dm Drosophila / Hu human; RHD is the Rel homology domain; high values mean tight binding
What all share (conditions): dsDNA, one strand shown

In one assay the target is T1, GST-Ap-NF-kB RHD (Exaiptasia pallida (Aiptasia), UniProt A0A913YAJ5 2-422).
T1 sequence: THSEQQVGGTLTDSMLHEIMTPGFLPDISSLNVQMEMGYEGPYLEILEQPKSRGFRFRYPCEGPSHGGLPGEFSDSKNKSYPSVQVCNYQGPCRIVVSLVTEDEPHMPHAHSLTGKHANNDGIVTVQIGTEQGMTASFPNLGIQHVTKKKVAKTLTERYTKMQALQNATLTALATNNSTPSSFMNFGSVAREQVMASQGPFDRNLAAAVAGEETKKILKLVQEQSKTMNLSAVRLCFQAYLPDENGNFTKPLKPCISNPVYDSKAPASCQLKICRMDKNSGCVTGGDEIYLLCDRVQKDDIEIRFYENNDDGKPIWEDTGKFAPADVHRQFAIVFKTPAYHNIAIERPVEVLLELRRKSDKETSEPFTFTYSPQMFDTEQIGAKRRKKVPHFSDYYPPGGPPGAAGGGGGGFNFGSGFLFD

For assay [1], the target named is T2, GST-Nv-NF-kB (Cys allele) (Nematostella vectensis, UniProt E5G601 2-411).
T2 sequence: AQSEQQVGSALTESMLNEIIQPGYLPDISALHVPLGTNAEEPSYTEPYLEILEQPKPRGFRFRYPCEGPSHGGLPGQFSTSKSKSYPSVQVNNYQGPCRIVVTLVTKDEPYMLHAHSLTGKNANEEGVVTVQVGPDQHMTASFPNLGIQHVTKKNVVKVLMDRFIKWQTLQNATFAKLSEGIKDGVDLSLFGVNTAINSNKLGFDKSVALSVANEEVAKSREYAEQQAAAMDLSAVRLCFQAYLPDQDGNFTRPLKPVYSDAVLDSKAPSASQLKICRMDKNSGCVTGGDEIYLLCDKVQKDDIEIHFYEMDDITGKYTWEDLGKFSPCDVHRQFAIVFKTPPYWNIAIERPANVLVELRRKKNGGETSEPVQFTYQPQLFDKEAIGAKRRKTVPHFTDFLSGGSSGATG

The target in assay [2] is T3, GST-Nv-NF-kB (Ser allele) (Nematostella vectensis, UniProt A7UNT2 2-411).
T3 sequence: T2 sequence with Q21R, C66S, S207N, E215Q, V217A, E225K, A268E, D399E

For a further assay, the target named is T4, GST-Co-NF-kB (Capsaspora owczarzaki, UniProt F1ARL5 200-546).
T4 sequence: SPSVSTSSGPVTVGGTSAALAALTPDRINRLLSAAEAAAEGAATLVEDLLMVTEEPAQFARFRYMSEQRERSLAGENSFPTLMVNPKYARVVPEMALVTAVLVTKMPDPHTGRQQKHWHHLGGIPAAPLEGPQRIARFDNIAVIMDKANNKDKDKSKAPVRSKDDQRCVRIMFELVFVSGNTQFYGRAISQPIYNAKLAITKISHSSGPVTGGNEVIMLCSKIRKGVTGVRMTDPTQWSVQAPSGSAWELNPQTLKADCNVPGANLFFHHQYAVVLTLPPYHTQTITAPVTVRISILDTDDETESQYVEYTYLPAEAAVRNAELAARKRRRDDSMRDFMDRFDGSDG

A further assay has as its target T5, GST-Dm-Relish (Drosophila melanogaster, UniProt Q94527 99-473).
T5 sequence: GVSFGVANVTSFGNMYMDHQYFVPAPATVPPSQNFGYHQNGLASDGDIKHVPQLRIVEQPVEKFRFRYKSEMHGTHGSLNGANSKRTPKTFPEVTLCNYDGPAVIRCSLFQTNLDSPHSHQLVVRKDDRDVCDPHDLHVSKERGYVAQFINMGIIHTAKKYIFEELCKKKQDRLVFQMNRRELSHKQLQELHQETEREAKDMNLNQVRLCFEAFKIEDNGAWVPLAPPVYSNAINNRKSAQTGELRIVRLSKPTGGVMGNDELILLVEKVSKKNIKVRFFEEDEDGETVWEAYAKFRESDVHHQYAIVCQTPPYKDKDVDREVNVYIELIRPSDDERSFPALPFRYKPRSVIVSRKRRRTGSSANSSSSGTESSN

The target of another assay is T6, GST-Aq-NF-kB (Amphimedon queenslandica, UniProt A9Y5G7 2-389).
T6 sequence: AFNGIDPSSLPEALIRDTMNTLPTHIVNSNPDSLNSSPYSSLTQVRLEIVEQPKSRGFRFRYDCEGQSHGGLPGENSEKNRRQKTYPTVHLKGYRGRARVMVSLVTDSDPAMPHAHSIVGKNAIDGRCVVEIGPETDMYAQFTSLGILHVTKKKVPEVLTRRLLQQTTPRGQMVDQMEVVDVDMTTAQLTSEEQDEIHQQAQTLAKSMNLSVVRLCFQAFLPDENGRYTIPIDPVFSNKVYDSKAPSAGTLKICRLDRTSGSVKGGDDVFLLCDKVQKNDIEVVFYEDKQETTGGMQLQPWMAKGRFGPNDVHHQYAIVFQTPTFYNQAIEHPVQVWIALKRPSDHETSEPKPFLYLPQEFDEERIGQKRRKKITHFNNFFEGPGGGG

The target of another assay is GST-Hu-p50 (Homo sapiens, UniProt P19838 7-356).

Changes are numbered by the printed parent chain.

Chain of GST-Hu-p50 (P19838 7-356): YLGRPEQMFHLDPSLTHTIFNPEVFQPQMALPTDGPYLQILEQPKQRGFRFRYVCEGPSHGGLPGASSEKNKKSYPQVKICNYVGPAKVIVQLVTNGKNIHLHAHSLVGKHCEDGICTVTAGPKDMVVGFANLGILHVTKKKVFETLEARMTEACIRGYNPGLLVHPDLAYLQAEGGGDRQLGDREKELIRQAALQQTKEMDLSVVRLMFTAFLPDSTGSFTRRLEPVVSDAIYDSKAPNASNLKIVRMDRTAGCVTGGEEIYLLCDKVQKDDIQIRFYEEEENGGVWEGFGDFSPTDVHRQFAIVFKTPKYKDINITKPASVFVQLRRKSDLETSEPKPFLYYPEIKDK

On to “CCGATTAACATCAAAGCTTTCCCTGATGTTAATCGGGTCTTGATTCGCTTGACGCTGCTG”, for which the binding signal with GST-Ap-NF-kB RHD turned out to be 2.54 z-score; in assay [1], 4.28 z-score; in assay [2], 4.2 z-score; with GST-Co-NF-kB, 3.59 z-score; with GST-Dm-Relish, 1.47 z-score; in the assay with GST-Aq-NF-kB it was 4.07 z-score. For the same sequence, the binding signal in the assay with GST-Hu-p50 is 3.46 z-score.

For “CCGATTAACATCAAGTTTCCCCCTGATGTTAATCGGGTCTTGATTCGCTTGACGCTGCTG”, the binding signal with GST-Ap-NF-kB RHD is 8.07 z-score; in assay [1], 8.22 z-score; in assay [2], 11.2 z-score; with GST-Co-NF-kB, 11.4 z-score; with GST-Dm-Relish, 4.83 z-score; with GST-Aq-NF-kB, 6.51 z-score. The same sequence returned a binding signal in the assay with GST-Hu-p50 of 7.11 z-score.

Take “CCGATTAACATCAAGAACCCCCGTGATGTTAATCGGGTCTTGATTCGCTTGACGCTGCTG”: the binding signal with GST-Ap-NF-kB RHD is 6.68 z-score; in assay [1] it was 4.55 z-score; in assay [2], 5.31 z-score; with GST-Co-NF-kB, 3.25 z-score; with GST-Dm-Relish, 8.39 z-score; with GST-Aq-NF-kB, 5.21 z-score. For the same sequence, the binding signal with GST-Hu-p50 was 5.41 z-score.

Consider “CCGATTAACATCAAAATTTTCCCTGATGTTAATCGGGTCTTGATTCGCTTGACGCTGCTG”, for which the binding signal with GST-Ap-NF-kB RHD was 5.5 z-score; in assay [1] it was 8.54 z-score; in assay [2], 10.1 z-score; in the assay with GST-Co-NF-kB, 6.32 z-score; with GST-Dm-Relish, 5.19 z-score; with GST-Aq-NF-kB, 7.04 z-score. This sequence also came in with a binding signal with GST-Hu-p50 of 5.99 z-score.

In the case of “CCGATTAACATCAACAATTTCCCTGATGTTAATCGGGTCTTGATTCGCTTGACGCTGCTG”, the binding signal with GST-Ap-NF-kB RHD was determined as 3.9 z-score; in assay [1], 5.04 z-score; in assay [2] it was 6.92 z-score; with GST-Co-NF-kB, 4.63 z-score; in the assay with GST-Dm-Relish, 2.52 z-score; in the assay with GST-Aq-NF-kB, 4.15 z-score. Further, the binding signal with GST-Hu-p50 stood at 4.08 z-score.

Regarding “CCGATTAACATCACAAACTCCCCTGATGTTAATCGGGTCTTGATTCGCTTGACGCTGCTG”, the binding signal was 7.26 z-score with GST-Ap-NF-kB RHD; 5.84 z-score in assay [1]; 7.23 z-score in assay [2]; 4.83 z-score in the assay with GST-Co-NF-kB; 5.81 z-score with GST-Dm-Relish; 5.35 z-score with GST-Aq-NF-kB. In the assay with GST-Hu-p50, this sequence returned a binding signal of 5.66 z-score.

For the sequence “CCGATTAACATCACAATTTCCCCTGATGTTAATCGGGTCTTGATTCGCTTGACGCTGCTG”, the binding signal with GST-Ap-NF-kB RHD is 8.29 z-score; in assay [1], 9.4 z-score; in assay [2] it was 12 z-score; with GST-Co-NF-kB it was 8.61 z-score; with GST-Dm-Relish, 5.96 z-score; with GST-Aq-NF-kB, 6.69 z-score. Moreover, the binding signal with GST-Hu-p50 was determined as 6.74 z-score.

Turning to “CCGATTAACATCAAAATTCCCTTTGATGTTAATCGGGTCTTGATTCGCTTGACGCTGCTG”, the binding signal with GST-Ap-NF-kB RHD came to 5.04 z-score; in assay [1], 8.11 z-score; in assay [2] it was 8.05 z-score; with GST-Co-NF-kB, 2.62 z-score; in the assay with GST-Dm-Relish it was 5.83 z-score; with GST-Aq-NF-kB, 7.05 z-score. The binding signal with GST-Hu-p50 was found to be 6.07 z-score.

Take “CCGATTAACATCAGGAAAATCCCTGATGTTAATCGGGTCTTGATTCGCTTGACGCTGCTG”: the binding signal in the assay with GST-Ap-NF-kB RHD was found to be 5.62 z-score; in assay [1], 7.7 z-score; in assay [2], 4.73 z-score; with GST-Co-NF-kB it was 2.51 z-score; with GST-Dm-Relish it was 7.08 z-score; with GST-Aq-NF-kB, 8.07 z-score. In addition, the binding signal with GST-Hu-p50 amounted to 5.88 z-score.

Consider “CCGATTAACATCAAAAAAATCCCTGATGTTAATCGGGTCTTGATTCGCTTGACGCTGCTG”, for which the binding signal with GST-Ap-NF-kB RHD came to 6.44 z-score; in assay [1] it was 7.72 z-score; in assay [2], 6.74 z-score; in the assay with GST-Co-NF-kB it was 2.41 z-score; with GST-Dm-Relish it was 8.77 z-score; in the assay with GST-Aq-NF-kB, 7.45 z-score. This sequence also gave a binding signal with GST-Hu-p50 of 5.87 z-score.

As for “CCGATTAACATCAAGACTTTCCCTGATGTTAATCGGGTCTTGATTCGCTTGACGCTGCTG”, the binding signal was found to be 4.06 z-score in the assay with GST-Ap-NF-kB RHD; 5.48 z-score in assay [1]; 5.59 z-score in assay [2]; 2.92 z-score in the assay with GST-Co-NF-kB; 2.82 z-score with GST-Dm-Relish; 6.09 z-score with GST-Aq-NF-kB. For the same sequence, in the assay with GST-Hu-p50, the binding signal was 4.12 z-score.

As for “CCGATTAACATCAAGGGAACTCCTGATGTTAATCGGGTCTTGATTCGCTTGACGCTGCTG”, the binding signal with GST-Ap-NF-kB RHD stood at 3.72 z-score; in assay [1] it was 3.17 z-score; in assay [2], 1.27 z-score; in the assay with GST-Co-NF-kB, 1.28 z-score; with GST-Dm-Relish it was 5.67 z-score; with GST-Aq-NF-kB, 4.45 z-score. The sequence further displayed a binding signal with GST-Hu-p50 of 2.28 z-score.

In the case of “CCGATTAACATCAATAATTACCCTGATGTTAATCGGGTCTTGATTCGCTTGACGCTGCTG”, the binding signal stood at 2.91 z-score in the assay with GST-Ap-NF-kB RHD; 4.26 z-score in assay [1]; 4.81 z-score in assay [2]; 3.12 z-score with GST-Co-NF-kB; 3.09 z-score with GST-Dm-Relish; 3.72 z-score with GST-Aq-NF-kB. Besides, the binding signal with GST-Hu-p50 was found to be 3.55 z-score.

The values are drawn from PMC5700166.
